Results as given in PubChem BioAssay AID1460 (National Center for Advancing Translational Sciences (NCATS), 2008).
Where “and” joins values, the source holds several entries; their conditions need not be identical. Equal entries are not always repeated. Hit rate of the full screen: of about 270,000 compounds, about 5,800 (2.1%) were called active. Roughly 16% stayed inconclusive and do not appear here. This is one part of a sample in which actives are shown more often than they occur. The call rests on the fitted dose curve; in most records, active means well fitted inhibition curve with a large enough effect; inconclusive means small, poorly fitted or top-dose-only effect; inactive means flat fitted curve, though single readings scatter.

What follows are compounds tested against Microtubule-associated protein tau (Homo sapiens) (UniProt P10636) (assay: qHTS for Inhibitors of Tau Fibril Formation, Thioflavin T Binding). Conditions: recombinant tau K18 P301L (four-repeat tau fragment), heparin-induced fibrillization, ThT fluorescence; series mostly up to 57.4 µM; activity, negative = inhibition: at the top concentration.
Chain of Microtubule-associated protein tau (Homo sapiens) (P10636 561-689 P618L limits assumed): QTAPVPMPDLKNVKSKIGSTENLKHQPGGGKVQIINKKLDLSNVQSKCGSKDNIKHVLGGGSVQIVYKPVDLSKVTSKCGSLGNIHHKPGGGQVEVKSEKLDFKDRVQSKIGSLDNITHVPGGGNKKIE
Text: NIH Molecular Libraries Probe Production Network [MLPCN]
NIH Chemical Genomics Center [NCGC]
Assay Provider: Carlo Ballatore, University of Pennsylvania
The microtubule-associated protein tau is an abundant protein in the axons of neurons that stabilizes microtubules. With its ability to modulate microtubule dynamics, tau contributes directly or indirectly, to key structural and regulatory cellular functions. Particularly important is the influence tau exerts on axonal transport, which allows signaling molecules, trophic factors and other essential cellular constituents to travel along the axons. Under pathological conditions, tau becomes sequestered into insoluble aggregates called neurofibrillary tangles. This phenomenon is believed to have pathological consequences by promoting axonal transport deficits that ultimately lead to synaptic dysfunction and neuronal loss. To identify inhibitors of tau aggregation, a heparin-induced tau fibril formation assay was used that employed a recombinantly expressed fragment of tau, K18 (Q242-E372), bearing a P301L mutation (Gustke et al. 1994; Hong et al. 1998). This assay monitors tau fibrillization by Thioflavin T (ThT) fluorescence.
Gustke, N., B. Trinczek, et al. (1994). "Domains of tau protein and interactions with microtubules." Biochemistry 33(32): 9511-22.
Hong, M., V. Zhukareva, et al. (1998).
Li, W. and V. M. Lee (2006).
von Bergen, M., S. Barghorn, et al. (2001). "Mutations of tau protein in frontotemporal dementia promote aggregation of paired helical filaments by enhancing local beta-structure." J Biol Chem 276(51): 48165-74.
NCGC Assay Protocol Summary:
For screening, 2 uL/well human K18 P301L (15 uM unlabeled and 0.24 uM Alexa 594-labeled tau, final concentrations) in reagent buffer (100 mM sodium acetate pH 7) was dispensed into black solid 1536-well plates (Grenier) using a solenoid-based dispenser. Following transfer of 23 nL compound or DMSO vehicle by a pin tool, 2 uL/well heparin (20 uM final concentration) in reagent buffer was added and the plate centrifuged 15 s at 1000 RPM. Plates were incubated 6 hr at 37 C and then 1 uL/well ThT (30 uM final concentration) was added. After a 1 hr ambient incubation, the plates were read by an Envision (Perkin Elmer) to monitor ThT fluorescence (450/8 nm excitation and 510/23 nm emission).
Keywords: NIH Roadmap, MLPCN, MLI, MLSMR, NCGC, qHTS, tau, tauopathies, Alzheimer's disease, fibril, neurodegeneration, aggregation
Further: nearly all actives have a fitted effect of over 55% in size.
On the % scale 0 is the no-effect control and ±100 the full control effect; potency means the concentration at half of the fitted maximal effect.

Compound	Potency	activity, negative = inhibition
O=C(O)C1C2CCC(O2)C1C(=O)O (stereo unspecified)	–	-15.8% (inactive)
Cc1cccc2c3c(ccc12)C1=C(C(=O)C3=O)C(C)CO1 (stereo unspecified)	7.94 µM (active)	–
Cc1ccc(CN2CCCC(C(=O)c3ccc4c(c3)OCO4)C2)cc1C (stereo unspecified)	–	-11.4% (inactive)
CCCCCCCCc1[se]c2ccccc2c1Br	–	-14.5% [at 81.4 µM] (inactive)
Cc1nc2ccccn2c1P(=S)(N1CCCCC1)N1CCCCC1	–	-0.659% (inactive)
CCOc1cccc(=NC2CCCCC2)c2c(C)[nH]c(C)c12	8.91 µM (active)	–
COc1cccc(N2C(=O)NC(=O)/C(=C\c3ccc([N+](=O)[O-])s3)C2=O)c1	14.1 µM (active)	–
COc1ccccc1N=C1SCCCN1C	–	-5.08% (inactive)
CCN(CC)CCOC(=O)c1cc2cc(COC)ccc2o1	–	-8.09% (inactive)
O=C(OCC1O[C@@H](OC(=O)c2cc(O)c(O)c(O)c2)[C@@H](OC(=O)c2cc(O)c(O)c(O)c2)[C@@H](OC(=O)c2cc(O)c(O)c(O)c2)[C@@H]1OC(=O)c1cc(O)c(O)c(O)c1)c1cc(O)c(O)c(O)c1 (stereo partly specified)	11.2 µM (active)	–
O=C(NC(c1ccc(Cl)cc1)P(=O)(Oc1ccccc1)Oc1ccccc1)OCc1ccccc1 (stereo unspecified)	–	-4.62% (inactive)
Cc1ccc2c(c1)=C/C(=C\c1c(O)[nH]c(=O)[nH]c1=O)C(=O)N=2	–	8.7% (inactive)
CC[C@@H]1CN2CC[C@@H]1C[C@H]2[C@H](O)c1ccnc2ccc(OC)cc12	–	-4.88% (inactive)
C[N+]1(C)CCOC(O)(c2ccc(-c3ccc(C4(O)C[N+](C)(C)CCO4)cc3)cc2)C1 (stereo unspecified)	inactive	–
Cc1cccc(N2C(=O)NC(=O)/C(=C\c3cnn(-c4ccccc4)c3)C2=O)c1	–	-18% (inactive)
COC(=O)N(c1ccc(OC)cc1)P1(=S)OCCC(C)O1 (stereo unspecified)	28.2 µM (active)	–
COc1ccc2[nH]cc(CCNCc3ccc(Br)cc3)c2c1	–	-12% (inactive)
CC1=CC(=O)C2=C(C)C[C@H](O)[C@H]3[C@H](C)C(=O)O[C@@H]3C12 (stereo partly specified)	–	-2.24% (inactive)
C=CCN1CCC2(C)c3cc(O)ccc3CC1[C@@H]2C (stereo partly specified)	–	15.8% (inactive)
CC(C)Oc1cccc(C(=O)C2CCCN(C3CCOCC3)C2)c1 (stereo unspecified)	–	-2.7% (inactive)
NCCc1c[nH]c2ccc(O)cc12	inactive	–

Compound	Potency	activity, negative = inhibition
O=C1NC(=O)C(CCc2ccccn2)(Cc2cccc(Cl)c2Cl)C(=O)N1c1ccc(Br)cc1 (stereo unspecified)	–	-11.1% (inactive)
N#CC(C#N)=Cc1cc(O)c(O)c([N+](=O)[O-])c1	10 µM (active) and 17.8 µM (active)	–
CC(=O)c1c(O)c(C)c(O)c(Cc2c(O)c3c(c(C(=O)/C=C\c4ccccc4)c2O)OC(C)(C)C=C3)c1O	15.8 µM (active)	–
CC[C@]1(O)C(=O)OCc2c1cc1n(c2=O)Cc2cc3ccccc3nc2-1	–	-4.8% (inactive)
CCC(C)n1c(O)c(/C=N/Nc2nc3c(c(=O)n(C)c(=O)n3C)n2C)c(=O)[nH]c1=S (stereo unspecified)	11.2 µM (active)	–
O=C(COc1ccc2ccccc2c1)N1CCN(Cc2ccncc2)CC1	–	-0.256% (inactive)
O=C1NC(=O)N(c2ccccc2)C(=O)/C1=C/c1ccc([N+](=O)[O-])s1	14.1 µM (active)	–
COC1CC(OC2CC[C@@]3(C=O)C4CC[C@]5(C)C(C6=CC(=O)OC6)CC[C@@]5(O)C4CC[C@]3(O)C2)OC(C)C1O (stereo partly specified)	–	-5.76% (inactive)
CN1CCN(Cc2ccc(OC(F)(F)F)cc2)CC1	–	-11.3% (inactive)
c1ccc2sc(SNC3CCCCC3)nc2c1	–	-14.2% (inactive)
CCCN(C/C=C/I)C1CCc2ccc(O)cc2C1 (stereo unspecified)	–	-11.2% (inactive)
N[C@@H](Cc1c[nH]c2ccccc12)c1nnc(SCc2c(F)cccc2Cl)o1	–	-19.7% (inactive)
CC(=O)c1c(O)c(C)c(O)c(Cc2c(O)c3c(c(C(=O)/C=C/c4ccccc4)c2O)OC(C)(C)C=C3)c1O	15.8 µM (active) and 17.8 µM (active) and 12.6 µM (active)	–
CCOC(=O)C1(CCc2ccccc2)CCN(Cc2ccco2)CC1	–	-5.91% (inactive)
CCCCCCCCCCCCn1ccc(=N)cc1	–	1.75% (inactive)
CCCCC/C=C\C/C=C\C/C=C\C=C\[C@H](CCCC(=O)O)OO	inactive	–
c1cc2c(cc1CCNC1CCCCCC1)OCO2	–	-5.27% (inactive)
COc1c(O)ccc2c1-c1c3c(cc4c1C(C2)N(C)CC4)OCO3 (stereo unspecified)	–	-14% (inactive)
CC1(C)Cc2c(C#N)c(N3CCNCC3)nc(-c3ccco3)c2CS1	–	-10.8% (inactive)
Cc1ccc(Cn2c(C)c3cnn(CC(=O)N4CCC5(CC4)OCCO5)c(=O)c3c2C)cc1	–	-2.65% (inactive)
CN(C)CC1CCCCC1OC(=O)c1ccc(Cl)c(Cl)c1 (stereo unspecified)	–	-7.82% (inactive)

Compound	Potency	activity, negative = inhibition
CN1C2CC3CC1C(O3)C2O (stereo unspecified)	–	1.06% (inactive)
O=C(OCCN1CCOCC1)C1(c2ccccc2)CCCC1	–	-3.29% (inactive)
CN(C)[C@@H]1C(=O)C(C(N)=O)=C(O)[C@@]2(O)C(=O)C3=C(O)c4c(O)cccc4[C@@](C)(O)C3CC12 (stereo partly specified)	–	-9.02% (inactive)
CCC(=NCc1ccco1)c1c(O)n(Cc2ccccc2)c(=O)[nH]c1=O	–	1.59% (inactive)
CCC(=NCCc1ccccc1)c1c(O)n(C2CCCCC2)c(=O)[nH]c1=O	–	-25.8% (inactive)
CO[C@@H]1C[C@@H](C[C@H]2CC[C@H](C)[C@@H]([C@@H](C)C(=O)O)O2)O[C@]2(O[C@](C)([C@H]3CC[C@@](C)(C4OC([C@H]5O[C@@](O)(CO)[C@H](C)C[C@@H]5C)C[C@@H]4C)O3)C[C@H]2C)[C@@H]1C (stereo partly specified)	–	-8.15% (inactive)
COc1ccccc1-c1[se]c2ccccc2c1I	–	-17.5% [at 81.4 µM] (inactive)
CC(=O)Oc1ccccc1C(=O)Nc1ncc([N+](=O)[O-])s1	11.2 µM (active)	–
CN1[C@@H]2CC[C@H]1CC(OC(=O)c1cc(Cl)cc(Cl)c1)C2 (stereo partly specified)	–	-3.74% (inactive)
CCOCCc1c(O)[nH]c(=S)[nH]c1=O	–	-5.42% (inactive)
CCCCN1C2CCC1CC(OC(c1ccc(F)cc1)c1ccc(F)cc1)C2 (stereo unspecified)	–	-17% (inactive)
CCCCC/C=C\C/C=C\C/C=C\C/C=C\CCCCCC(=O)NCCO	inactive	–
CN(C)c1nc(N(C)C)nc(N(C#N)CCCl)n1	–	-3.25% (inactive)
Cc1ncsc1CCCl	inactive	–
COc1ccccc1N=Nc1c(O)[nH]c(=S)[nH]c1=O	12.6 µM (active)	–
CC/C(=N\NC(=O)c1ccccc1O)c1c(O)n(Cc2ccccc2)c(=O)[nH]c1=O	22.4 µM (active)	–
COC(=O)c1ccc2[se]c(CC3CCCCC3)c(I)c2c1	–	-9.2% (inactive)
CC[N+](C)(CC)CCC[n+]1c(-c2ccccc2)c2cc(N)ccc2c2ccc(N)cc21	1.26 µM (active)	–
O=c1oc2ccccc2c(O)c1C(c1ccccc1O)c1c(O)c2ccccc2oc1=O	–	-12.9% (inactive)
